This is part of a sample that, as a whole, favours compounds with a hit. Of some 83,000 tested, about 20% had one in any assay.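 96-well plates, one dose, 48 hours. Percent growth reported; active if below 10.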 Active and inactive are the calls of the source.
Each compound was assayed on HL-60(TB) leukemia (assay: NCI-60 one-dose screen, 48 h (100 = growth as untreated, 0 = no growth, -100 = all killed)). Details: 10 µM unless noted.
In the case of CCn1c2ccc(O)cc2c2c(C)c3c[n+](C(C)C)ccc3c(C)c21, the growth is reported as 70.3% (inactive). With COc1cccc(-c2nc3sccn3c2-c2ccnc(NCCN3CCCNS3(=O)=O)n2)c1 the growth was 108% (inactive). For c1ccc(-c2cn3nc(-c4c[nH]c5ccccc45)sc3n2)cc1, the growth was 95.1% (inactive). With COc1ccc2c(c1)C=CC(C#N)N2C(=O)c1ccccc1 (stereo not given) the growth was -24.7% (active). Clc1nc(Cl)c2c(ncn2C/C=C\Cn2cnc3c(Cl)nc(Cl)nc32)n1 was tested, and the growth was -80.7% (active). With C(=C1c2ccccc2-c2ccccc21)c1ccncc1 the growth was 9.03% (active). With Cc1nc2c(nnn2-c2ccccc2)c2nc(-c3ccc(Cl)cc3)oc(=O)c12 the growth was 98.8% (inactive). With Cc1c2ccncc2c(C)c2c1c1cc(CO)ccc1n2C the growth was 19.2% (inactive). In the case of NS(=O)(=O)c1ccc(CCN2C(=O)/C(=C\c3ccc(Cl)cc3)C=C2c2ccc3ccccc3c2)cc1, the growth is reported as 99.5% (inactive). With C=C1C(=O)O[C@H]2[C@H]1CC/C(Cn1cc(CNCCc3c[nH]c4ccc(Cl)cc34)nn1)=C\CC[C@@]1(C)O[C@@H]21 the growth was -55.2% (active). O=C1c2nsnc2C(=O)c2c(F)c(F)c(F)c(F)c21 was tested, and the growth was -41.9% (active). For COc1cc2cc(Oc3ccc(NC(=O)Nc4ccc(Cl)c(C(F)(F)F)c4)cc3)c(C)nc2cc1OCCN1CCOCC1, the growth was 11% (inactive). CCCCCCC(CC#N)(CCC)CCCC (stereo not given) was tested, and the growth was 112% (inactive). In the case of C[N+]1(CCc2ccccc2)CCC(CCC2CC[N+](C)(CCc3ccccc3)CC2)CC1 (stereo not given), the growth is reported as 105% (inactive). In the case of Cc1ccc(C(F)(F)F)cc1N1CCN(C(=O)[C@H]2C[C@H]2c2ccc(C(F)(F)F)nc2)CC1, the growth is reported as 81.8% (inactive). For O=Cc1ccc(Cl)c(Cl)c1, the growth was 106% (inactive). O=C(CN1CCN(c2cc3c(cc2F)c(=O)c(C(=O)O)cn3C2CC2)CC1)N/N=C/c1ccco1 was tested, and the growth was 103% (inactive). CCOc1cc(/C=C/C(=O)C(C(=O)/C=C/c2ccc(OC(=O)CNc3nc4ccccc4[nH]3)c(OCC)c2)C(=O)CNc2nc3ccccc3[nH]2)ccc1OC(=O)CNc1nc2ccccc2[nH]1 was tested, and the growth was -44.4% (active). In the case of C=CCn1c(SCC(=O)Nc2ccc(/C(C)=N/O)cc2)nnc1-c1cc(-c2ccc(S(N)(=O)=O)cc2)nc2ccccc12, the growth is reported as 7.74% (active). In the case of COc1cc(/C=C2\CN(C)C/C(=C\c3cc(CN4CCOCC4)c(O)c(OC)c3)C2=O)cc(CN2CCOCC2)c1O, the growth is reported as 32.6% (inactive). COc1ccc(C(=O)c2cc3c(OC)c(OC)c(OC)cc3[nH]2)cc1 was tested, and the growth was 36.1% (inactive). With COc1ccc(/C=C(/C(=O)n2cnnn2)c2cc(OC)c(OC)c(OC)c2)cc1 the growth was 4.64% (active). CCCCCCCCNc1ncnc2c1ncn2Cc1nnc2c3ccccc3c(Cl)nn12 was tested, and the growth was 29.2% (inactive). C[N+](C)(C)C(=O)c1ccccc1 was tested, and the growth was 125% (inactive). For Nc1nc2ccc([C@@H]3Nc4ccc5[nH]ncc5c4[C@H]4[C@H]5CCC(C5)[C@H]43)cc2s1, the growth was 12.4% (inactive). C[C@]12CC[C@@H]3c4cc(OC(F)F)c(O)cc4CC[C@H]3[C@@H]1CC[C@@H]2OS(N)(=O)=O was tested, and the growth was 7.66% (active). For COc1cc(C2C3=C(COC3=O)N(CCO)c3cc4c(cc32)OCCO4)cc(OC)c1OC (stereo not given), the growth was -21.8% (active). With Cn1cc(-c2csc(-c3c[nH]c4ccc(F)cc34)n2)c2cccnc21 the growth was 24.5% (inactive). For CCN(CC)CCCOc1ccc2ncnc(Nc3ccc(Oc4cccc(C(F)(F)F)c4)c(Cl)c3)c2c1, the growth was -45.2% (active). For COc1cc(-c2cc(/C=C/C(=O)c3ccc(F)c(F)c3)[nH]n2)cc(OC)c1OC, the growth was 82.6% (inactive). For CC(=O)O[C@@H]1C2CCC3C(CC[C@@]4(C)C3CC[C@@H]4C(C)N(C)C)[C@@]2(C)CC[C@@H]1NC(=O)C=C(C)C (stereo not given in full), the growth was -58.8% (active). In the case of Cc1[nH]n(C(=S)Nc2nc3cc(Cl)c(F)cc3s2)c(=O)c1N=Nc1ccc(F)c(Cl)c1, the growth is reported as 127% (inactive). COc1cc(C(=O)/C=C/c2ccc(N3CCN(C)CC3)cc2)cc(OC)c1OC was tested, and the growth was 98.2% (inactive). O=C(NNc1cnccn1)c1nc2cc(F)ccc2n2cccc12 was tested, and the growth was 2.46% (active). With CCOC(=O)C1=C(N)Oc2c(sc3c(C)cccc23)C1c1ccc(Cl)cc1 (stereo not given) the growth was 1.5% (active). With CNC(=O)c1cc(Oc2ccc3nc(NC(=O)Nc4cc(C(F)(F)F)cc(C(F)(F)F)c4)sc3c2)ccn1 the growth was -39.8% (active). For O=C(Nc1ccsc1C(=O)NC1CCCCC1)c1ccc(F)cc1, the growth was 90.2% (inactive). In the case of O=C(N/N=C/C=C/c1ccc([N+](=O)[O-])o1)c1cc2ccccc2cc1O, the growth is reported as 3.51% (active). In the case of CCOC(=O)C/C(=N\Nc1cc(=O)[nH]c2ccc(Cl)cc12)C(=O)OCC, the growth is reported as 90.6% (inactive). For C(=N\Nc1ncc(-c2cc3cc4c(cc3o2)OCO4)s1)/c1c[nH]c2ccccc12, the growth was 2.27% (active).
